# Measurements reported in PubChem BioAssay AID504332 (National Center for Advancing Translational Sciences (NCATS), 2011).
# Several values for one entry are separate records, joined by “and”; a condition that tells them apart may be missing. Identical values can stand only once. Out of some 350,000 compounds screened, about 31,000 (8.9%) were called active. A call without a number means that no potency is given here. Another 15% or so got no clear call; they are omitted. The sample holds actives, similar compounds and a random draw of the others, so the mix is not that of the screen. The call rests on the fitted dose curve; in most records, active means well fitted inhibition curve with a large enough effect; inconclusive means small, poorly fitted or top-dose-only effect; inactive means no such curve, though single readings can be large or run the other way. Where a structure was tested more than once in an assay, its records may differ in their call.
# Molecular target: Histone-lysine N-methyltransferase EHMT2 (Homo sapiens) (UniProt Q96KQ7)
# Test: qHTS Assay for Inhibitors of Histone Lysine Methyltransferase G9a; further: nearly all actives have a fitted effect of over 75% in size
# Conditions: G9a H3K9 monomethylation, AlphaScreen, 2 h; series mostly up to 102 µM
# From the text: Methylated lysines, on the N-terminal tails of histone proteins serve as epigenetic markers to recruit factors that can then modify local chromatin structure to lead to functional consequences. G9a and other members of the SUV39 family of the SET domain-containing superfamily of histone lysine methyltransferases (HMT) have been identified to specifically methylate Lys9 of histone H3 (H3K9). G9a catalyzes the mono- and di-methylation of H3K9 in mammalian euchromatic regions, where the resulting H3K9me2 is indicative of transcriptional repression. […] The inhibition of G9a will result in transcriptional activation and work synergistically with DNA methyltransferase and histone deacetylase inhibitors, to kill cancer cells. This qHTS assay for identification of G9a inhibitors is a chemiluminescence based AlphaScreen (PerkinElmer). Methylation of biotinylated-histone peptide is measured through specific antibody-based detection, in conjunction with streptavidin-coated donor and anti-IgG antibody-coated acceptor beads. The method is particularly well suited for detection of inhibitors acting by the desired histone peptide competitive mechanism and is applicable to testing other HMTs. Although AlphaScreen has significant advantages with its utility in a variety of epigenetic target assays, the primary screening data provided in this deposition should be used with caution due to the prevalence of screening artifacts. An AlphaScreen counterscreen is highly recommended to be run against any putative actives to eliminate non specific artifacts. Alternatively, one can use other AlphaScreen assays in PubChem to filter out promiscuous hits. Quinn et al. A chemiluminescence-based method for identification of histone lysine methyltransferase inhibitors. Mol Biosyst 6(5): 782-8. 2010. PMID: 20567762 [2] Baell,Holloway. New substructure filters for removal of pan assay interference compounds (PAINS) from screening libraries and for their exclusion in bioassays. J Med Chem. 53(7):2719-40. 2010. PMID: 20131845 NIH Molecular Libraries Probe Production Network [MLPCN] NIH Chemical Genomics Center [NCGC] Structural Genomics Consortium (SGC) NIH Grant: 5U54 MH084681-02
# To each well of a 1,536w plate, 2ul of HMT enzyme (final 20nM) were added, using a nanoliter dispenser. The G9a- and GLP-inhibitor BIX-01294 (CID: 25150857) are used as an intraplate control, with a 16-point titration in duplicate. A Kalypsys pin-tool transferred 23nl of library compound solution in DMSO to each well. Following a 15 min incubation of enzyme with compounds at room temperature, 1ul mixture of b-H3K9 peptide substrate (final 500nM) and SAM cofactor (final 20uM) were added. Reactions were allowed to proceed at room temperature for 2 hours. Methylated b-H3K9 peptide product was detected with 0.5 ug/mL rabbit polyclonal anti-monomethyl histone H3K9 antibody (Abcam Inc., Cambridge, MA) and 20 ug/mL each streptavidin-coated donor and anti-rabbit IgG acceptor AlphaScreen beads. Antibody and beads were added in a 1ul dispense, for a final volume of 4ul, and plates were incubated, protected from the light, for 10 min at room temperature. Microplates were then read on an EnVision multilabel plate reader using the 1,536 plate HTS AlphaScreen aperture (excitation time 80 ms, measurement time 240 ms).
# Potency means the concentration at half of the fitted maximal effect.
# Chain of Histone-lysine N-methyltransferase EHMT2 (Homo sapiens) (Q96KQ7 913-1193 limits assumed): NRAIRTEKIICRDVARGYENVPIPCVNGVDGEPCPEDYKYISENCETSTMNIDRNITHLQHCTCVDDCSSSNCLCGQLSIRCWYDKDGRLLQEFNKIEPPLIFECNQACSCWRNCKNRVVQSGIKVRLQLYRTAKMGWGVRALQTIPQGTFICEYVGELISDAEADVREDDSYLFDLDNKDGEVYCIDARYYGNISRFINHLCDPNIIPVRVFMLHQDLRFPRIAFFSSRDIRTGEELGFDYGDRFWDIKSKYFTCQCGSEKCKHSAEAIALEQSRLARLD
SMILES,"activity, negative = inhibition",Potency
CCN1CCN(Cc2cc(OC)c3c(c2)OCO3)CC1,inactive,–
CCN1C[C@]2(C)CC[C@H](O)[C@@]34[C@@H]5CC6[C@@H](OC)C[C@@](O)([C@@H]5[C@@H]6O)[C@H](C[C@@H]23)[C@H]14,28.6% [at 21.5 µM] (inactive),–
C=Cn1ccnc1P(=S)(c1cc(N(CC)CC)ns1)c1nccn1C=C,inactive,–
COC(=O)C1=C(c2ccc(F)cc2OCc2ccccc2)C[C@@H]2CC[C@H]1N2C(=O)NCc1ccc(Cl)cc1,8.03% [at 2.33 µM] (inactive),–
O=C1NC(=O)N(Cc2ccco2)C(=O)/C1=C\c1ccc(-c2ccc(F)cc2)o1,–,12.6 µM (active)
O=C(c1ccccc1[N+](=O)[O-])N1CCC2(CC1)OCCO2,inactive,–
NC(=O)Nc1cccc(C(F)(F)F)c1,inactive,–
O=C(Cc1ccccc1)N1CCN(C2CCCCCC2)CC1,–,31.6 µM (active)
c1cncc(CNC2=NCCC2)c1,11.8% [at 59 µM] (inactive),–
COc1ccc(NC(=O)N2CCC3(CC2)OCCO3)c(OC)c1,inactive,–
COc1ccc(CCn2c(O)c(C=NC3CC3)c(=O)[nH]c2=O)cc1OC,inactive,–
CC[C@H]1CN2CCc3cc(OC)c(OC)cc3[C@@H]2C[C@@H]1C[C@H]1NCCc2cc(OC)c(OC)cc21,inactive,–
CCc1ccc(OCC(=O)N2CCN(CC(=O)Nc3ccccc3Cl)CC2)cc1,-1.72% [at 2.33 µM] (inactive),–
Cc1nn(Cc2ccccc2Cl)c(Cl)c1C(=O)OC(C(=O)NC(N)=O)C(C)C (centres undefined),3.99% [at 59 µM] (inactive),–
COc1cc(-n2c(=S)[nH]c3ccc(C)cc3c2=O)c(Cl)cc1Cl,20.4% [at 12.7 µM] (inactive),–
N#CC1=C(N)Oc2c(c(=O)oc3ccccc23)C1c1ccccc1OC(=O)c1cccs1 (centres undefined),inactive,–
CC(=O)c1ccc(-c2ccc(Cn3c(C)nc4cc(N)c(C)nc43)cc2)cc1,–,15.8 µM (active)
O=C(O)c1ccccc1NC(=O)C1C2CCC(O2)C1C(=O)O (centres undefined),-2.22% [at 0.501 µM] (inactive),–
CN[C@@H]1C[C@H]2O[C@@](C)([C@@H]1OC)n1c3ccccc3c3c4c(c5c6ccccc6n2c5c31)C(=O)NC4,inactive,–
CCN1CCN(C(=O)Cc2coc3cc(C)cc(C)c23)CC1,inactive,–

SMILES,"activity, negative = inhibition",Potency
Cc1cccc(OP(=O)(Oc2cccc(C)c2)OC(c2ccccc2)C(F)(F)F)c1 (centres undefined),inactive,–
Cc1cccc(-n2c(O)c(/C=N/N3CCOCC3)c(=O)[nH]c2=S)c1,–,22.4 µM (active)
CN1CCCC(=C(c2cccs2)c2cccs2)C1,-17.6% [at 12.7 µM] (inactive),–
COc1ccccc1N=Nc1c(O)[nH]c(=S)[nH]c1=O,–,39.8 µM (active)
O=c1[nH]c(=O)n(CCc2ccc(F)cc2)c(O)c1/C=N/N1CCCCC1,inactive,–
COc1ccc(-n2c(O)c(C(C)=Nc3ccc4c(c3)CCC4)c(=O)[nH]c2=O)cc1,inactive,–
Cc1nc2nc(C)c(CCC(=O)N3CCC4(CC3)OCCO4)c(C)n2n1,inactive,–
C[N+]12CN3CN(CN(C3)C1)C2,–,1.12 µM (active)
COC1=C[C@@H]2[C@@H]3Cc4ccc(OC)c(O)c4[C@]2(CCN3C)CC1=O,inactive,–
O=C(C1CCN(CC2CCCCC2)CC1)N1CCCC1,–,8.91 µM (active)
CC1=C(C(=O)Nc2ccccc2)S(=O)(=O)CCO1,inactive,–
NCCc1ccc(S(=O)(=O)F)cc1,inactive,–
Fc1ccc(N2CCN(Cc3ccc4c(c3)OCO4)CC2)cc1,–,8.91 µM (active)
c1ccc(CN2CC[C@@]3(CCCNC3)C2)cc1,-24.8% [at 12.7 µM] (inactive),–
OC(CNC1CCCCC1)c1ccccc1 (centres undefined),2.5% [at 12.7 µM] (inactive),–
CNC(=O)O/N=C(\N)Cc1csc2ccccc12,inactive,–
N#CC(C#N)=Cc1cc(O)c(O)c([N+](=O)[O-])c1,–,14.1 µM (active) and 15.8 µM (active)
CC(Cc1ccccc1)NCCC(c1ccccc1)c1ccccc1 (centres undefined),inactive,–
O=C(N/N=C/c1c(O)n(C2CC2)c(=S)[nH]c1=O)c1ccccc1Cl,inactive,–
CC[N+](C)(CC)CCC[n+]1c(-c2ccccc2)c2cc(N)ccc2c2ccc(N)cc21,–,5.01 µM (active)

SMILES,"activity, negative = inhibition",Potency
Cn1c(O)c(C=Nc2ccc3c(c2)CCC3)c(=O)n(C)c1=O,-5.96% [at 59 µM] (inactive),–
C[C@@]1([C@@H](NP(=O)(c2ccccc2)c2ccccc2)c2ccccc2)C[C@H]1CCO,inactive,–
Clc1ccc2nc3c(c(-c4ccccc4)c2c1)CNCC3,inactive,–
CC(=O)c1ccc(OC(NC(=O)Cc2ccccc2)C(Cl)(Cl)Cl)cc1 (centres undefined),inactive,–
Cc1cc(C(=O)OCC(=O)Nc2c(F)cccc2F)c(C)n1C1CC1,inactive,–
Cc1ncsc1CCCl,–,inactive and 23.8 µM (active)
CCc1nnc(NS(=O)(=O)c2ccc(N=Cc3c(O)n(-c4ccccc4)c(=O)[nH]c3=O)cc2)s1,inactive,–
CCC1(C)CC(=O)NC1=O (centres undefined),28.2% [at 12.7 µM] (inactive),–
CCCCCCCCCCCCCC(=O)O[C@@H]1[C@@H](C)[C@@]2(O)[C@@H](C=C(CO)C[C@]3(O)C(=O)C(C)=C[C@@H]23)[C@@H]2C(C)(C)[C@]12OC(C)=O,inactive,–
c1csc(CN2CCCC3(CCNCC3)C2)n1,7.82% [at 12.7 µM] (inactive),–
OC(Cn1c2ccccc2c2ccccc21)C[n+]1ccccc1 (centres undefined),inactive,–
CC(=O)N(C1=NCCCS1)c1ccccc1F,inactive,–
CCc1nc2ccccc2c(=O)n1-c1cccc(OC)c1,inactive,–
COC(=O)C1=C(c2ccc(F)cc2OCc2ccccc2)C[C@@H]2CC[C@H]1N2C(=O)NCc1ccc(OC)c(OC)c1,-8.71% [at 0.501 µM] (inactive),–
Cc1cccc(NC(=O)OC2CN3CCC2CC3)c1 (centres undefined),inactive,–
CN1CCC(N(C)Cc2cccnc2)CC1,–,3.16 µM (active)
Cc1ccc(N(C)C(=O)Oc2cccc3ccc(C)nc23)cc1,inactive,–
Cc1ccc(-n2c(-c3ccc([N+](=O)[O-])cc3)nc3ccccc3c2=O)cc1,inactive,–
O=C(OCC1O[C@@H](OC(=O)c2cc(O)c(O)c(O)c2)[C@@H](OC(=O)c2cc(O)c(O)c(O)c2)[C@@H](OC(=O)c2cc(O)c(O)c(O)c2)[C@@H]1OC(=O)c1cc(O)c(O)c(O)c1)c1cc(O)c(O)c(O)c1 (some centres undefined),–,50.1 µM (active)
